Test results: PubChem BioAssay
Calls of active or inactive are those of the source. The rule behind the calls is not given here.

Assay: Brca1-Bard1 BiLC signal decrease – luminescence, single concentration, counter-screen for Mdm2/MdmX interaction inhibitor project, confirmation (AID 504668)
Settings: Brca1/Bard1 bimolecular luciferase complementation counterscreen, at 8 µM, active compounds read high

SMILES	inhibition
CCc1cc(C(=O)N2CCc3c([nH]c4ccccc34)C2c2ccc(OC)cc2F)no1 (centres undefined)	34.5% (active)
Cc1cc(NC(=O)/C=C/C(=O)N(c2ccccc2C)C(C(=O)NC2CCCC2)c2ccc(F)cc2)no1 (centres undefined)	28.7% (active)
c1ccc(-[n+]2nc(Nc3cccc4ccccc34)sc2-c2c3ccccc3cc3ccccc23)cc1	23.6% (active)
CCCC(=O)NC(c1ccc(OC)c(OC)c1)c1cc(Cl)c2cccnc2c1O (centres undefined)	27.9% (active)
CCC(C)Nc1nc(-c2ccccn2)nc2ccccc12 (centres undefined)	29.2% (active)
O=[N+]([O-])c1ccccc1C1Nc2cccc3cccc(c23)N1	26.9% (active)
Cc1ccc(NC(=O)c2ccccc2NS(=O)(=O)c2ccc(F)cc2)cc1S(=O)(=O)N1CCCCC1	28.2% (active)
O=c1cc(CSc2ccc(Cl)cc2)nc(-c2ccccn2)[nH]1	30.5% (active)
CC(=O)c1c(C)[nH]c(C(=O)N2CCN(c3cc(Cl)ccc3C)CC2)c1C	34% (active)
O=C(Nc1nc(-c2ccccn2)cs1)c1cc(Cl)ccc1[N+](=O)[O-]	32.3% (active)
O=C(NC1CCCc2c1cnn2-c1ccccc1F)c1ccccn1 (centres undefined)	28.6% (active)
C/C(=N\NC(=O)c1ccc(Cl)c(Cl)c1)c1ccccn1	25.9% (active)
CCOc1ccc(N=Nc2ccc(O)c3ncccc23)cc1	23.3% (active)
O=C1c2cccc3c([N+](=O)[O-])ccc(c23)C(=O)N1c1nccs1	27% (active)
CCC(=O)Nc1cccc(C(=O)/C=C/c2ccccc2)c1	34.4% (active)
Cc1ccc(OC(F)F)c(NC(=O)Nc2cccc(C(F)(F)F)c2)c1	23.7% (active)
COC(=O)C1=C(C)NC(C)=C(C(=O)OC)C1c1ccccc1[N+](=O)[O-]	28% (active)
Cc1ccc2c(C)nc(Nc3nc(CSc4nc5ccccc5[nH]4)cc(=O)[nH]3)nc2c1	32.5% (active)
CCCCC(=O)NC(c1ccco1)c1cc(Cl)c2cccnc2c1O (centres undefined)	28.6% (active)
C[C@@]12C(=O)Nc3ccccc3C(=O)N1[C@H]1c3cc(Br)ccc3OC[C@@H]1[C@@H]2c1ccccc1	30.8% (active)

SMILES	inhibition
CCOc1ccc2nc(NC3=NC(c4ccc(OC)cc4)CC(=O)N3)nc(C)c2c1 (centres undefined)	30.6% (active)
CC#CC[N+](C)(C)CCCCCCCCCCCC	29.6% (active)
CN(C)C=Nc1ncc2c([nH]c3ccccc32)c1C#N	23% (active)
CC1(C)Cc2ccccc2C2=NNC(=O)C2=N1	29.2% (active)
O=C(N/N=C(\c1ccccc1)c1cccnc1)c1cccc(F)c1	33.2% (active)
O=C(/C=C/c1ccccc1)NC(NC(=S)Nc1ccc(Cl)cc1Cl)C(Cl)(Cl)Cl (centres undefined)	23.4% (active)
COc1ccc(C2=Nn3c(nnc3-c3ccccc3F)SC2)cc1OC1CCCC1	28.6% (active)
O=C(/C=C/c1ccc(Cl)cc1)c1ccc([N+](=O)[O-])o1	31.4% (active)
CCOc1cc(NC(=O)c2ccco2)c(OCC)cc1NC(=O)COc1ccccc1C	33.4% (active)
O=C(/C=C\c1cn(-c2ccccc2)nc1-c1ccccc1)Nc1nccs1	28.9% (active)
N=c1c2c(-c3ccccc3)c(-c3ccccc3)n(Cc3ccco3)c2ncn1Cc1ccco1	31.4% (active)
C=CCC(Nc1ccccc1)C12C=CC(O1)C(C(=O)OC)=C2C(=O)OC (centres undefined)	31.4% (active)
CN(C)C1CCN(Cc2cc(COCc3ccccc3)c3cccnc3c2O)C1 (centres undefined)	32.8% (active)
Cc1sc2ncnc(N3CCC(C(=O)N(C)CC(=O)Nc4ccc(Cl)c(C(F)(F)F)c4)CC3)c2c1C	29% (active)
COc1cc([C@@H]2c3cc4c(cc3[C@@H](O[C@@H]3O[C@@H]5CO[C@@H](C)O[C@H]5[C@H](O)[C@H]3O)[C@H]3COC(=O)[C@H]23)OCO4)cc(OC)c1O	31.6% (active)
O=C(c1ccc(S(=O)(=O)c2ccc(F)cc2)c([N+](=O)[O-])c1)N1CCCCCC1	30.1% (active)
COc1ccc(C2=Nn3c(nnc3-c3ccccc3F)SC2)cc1OC1CCOC1 (centres undefined)	33.4% (active)
O=C(Nc1ccc(OC(F)(F)F)cc1)Nc1cccc([N+](=O)[O-])c1	35.8% (active)
N#CCSc1nc2c(sc(=S)n2Cc2ccco2)c(=O)n1-c1ccc(F)cc1	31.6% (active)
